Assay outcomes as filed in PubChem.
PG9 Ab binder – PG9 antibody binding by small molecule | TR-FRET gp120-PG9 antibody binding | inhibition, % at 6.7 µM | hit rate 0.43% among 360,000 | AID 624416; in the data active means inhibition above about 8.5%
rCAG binder – molecules binding r(CAG) RNA repeats; hit rate 1.3% among 370,000; inhibition, % at 3 µM; r(CAG) RNA repeat, TO-PRO-1 dye displacement fluorescence;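 active means inhibition above the plate cutoff, the mean of all test compounds on that plate plus 3 SD, cut at about 35% in these data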;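 further: 0% = DMSO alone and 100% = 100 µM mitoxantrone as full dye displacement; higher means more dye released from RNA so lower well fluorescence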
ABCB6 inh MLPCN – inhibitors of human ABC transporter ABCB6. Q9NP58. K562-ABCB6 porphyrin accumulation, flow cytometry, 1 h; active compounds read low. fluorescence ratio to DMSO, % at 10 µM. hit rate 0.19% among 360,000;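 active means fluorescence ratio to DMSO below 75%, the collection mean minus 3 SD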;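 further: signal is porphyrin accumulated inside mitochondria; 100% equals median channel fluorescence of DMSO control wells; lower ratio means ABCB6 inhibition with less porphyrin fluorescence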
Granule exo inh – blocks lytic granule exocytosis; hit rate 0.66% among 360,000; inhibition, % at 10 µM; AID 651702; TALL-104 LAMP-1 surface exposure, flow cytometry; cells stimulated with thapsigargin and PMA;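 active means inhibition above about 55%, limit read from the data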
* hit, by the source's call; i = inactive; nt = no result shown. Hits are enriched below; roughly 2.5% of the tested compounds scored in any of these assays.

SMILES | PG9 Ab binder | rCAG binder | ABCB6 inh MLPCN | Granule exo inh
COc1ccc(-c2cc(C(=O)Nc3ccc(S(=O)(=O)Nc4onc(C)c4C)cc3)c3ccccc3n2)cc1 | 0 | 75* | 96 | 2
COc1cc(/C=C/C=C2/CC/C(=C/C=C/c3ccc(O)c(OC)c3)C2=O)ccc1O | -2 | 80* | 386 | 26
COC(=O)c1c(NC(=O)CSc2n[nH]c(N)n2)sc(C)c1C | 0 | 5 | 99 | 4
Cc1ccc(Oc2ccc3c(c2)C(=O)N(c2ccc(S(=O)(=O)Nc4nccs4)cc2)C3=O)cc1 | 5 | 61* | 101 | 0
COC(=O)C1=C(C)NC(=O)/C1=C\c1cc(C)n(-c2ccc(F)cc2)c1C | -1 | 13 | 97 | 104*
Cc1oc2c(c1C(=O)c1ccc(Cl)cc1)C(=O)C(=O)c1ccccc1-2 | 0 | 10 | 93 | 104*
Cc1oc2c(c(C)cc3oc(=O)c(CC(=O)N[C@H](C(=O)O)C(C)C)c(C)c32)c1C | 0 | 22 | 98 | 9
O=C(N/N=C/c1ccco1)c1cccc(N2Cc3ccccc3C2)c1 | 0 | 37* | 95 | 3
CSc1nc(SCC(=O)NCc2ccco2)c2c3c(sc2n1)CN(C)CC3 | -2 | 13 | 72* | 1
CC1(C)Cc2nc3sc4c(=O)n(CC(=O)NCc5ccccc5)cnc4c3cc2CO1 | 50* | 4 | 95 | 1
Cc1cc(C)n(-c2nc(N(c3ccccc3)c3ccccc3)nc(-n3nc(C)cc3C)n2)n1 | nt | nt | 94 | 88*
O=C(CN1C(=O)c2cccc3cccc(c23)C1=O)N1CCCCCC1 | -1 | -2 | 63* | -3
O=C1c2ccccc2C(=O)N1CCCc1cn(C[C@H]2CC[C@@H]([C@@H]3CC[C@H](Cn4cc(CCCN5C(=O)c6ccccc6C5=O)nn4)O3)O2)nn1 | -2 | -7 | 96 | 67*
Cc1ccccc1Nc1nc(NCc2ccco2)c2ccccc2n1 | 0 | 5 | 98 | 82*
CCOC(=O)c1cc2c(=Cc3ccc(N(C)C)cc3)c3ccccc3n2[n+]1C | -37 | 17 | 739 | 67*
CCn1cc([N+](=O)[O-])c(C(=O)N2CCCc3ccccc32)n1 | 1 | -1 | 102 | -1
COc1ccc(NC(=O)/C(C#N)=C\c2ccc(-c3cc(C(=O)O)ccc3C)o2)cc1 | -4 | 59* | 93 | 2
O=C(/C=C1\NC2(CCCC2)Cc2ccccc21)N1CCOCC1 | 2 | 0 | 97 | 77*
N#Cc1c(-c2ccccc2)nc(SCC(=O)N2c3ccccc3Sc3ccccc32)[nH]c1=O | 3 | 89* | 98 | 2
COc1cccc(/C=C2\N=C(C3CCCCC3)OC2=O)c1OC | 0 | 0 | 100 | 60*
COC(=O)c1c(C)cc(OC(C)=O)c(C)c1OC(C)=O | 1 | 0 | 93 | -2
Cc1ccc(S(=O)(=O)N2C[C@]3(O)C[C@@H]4C(=O)N(c5ccccc5)C(=O)[C@@H]4C[C@]3(OC(=O)Nc3cccs3)C2)cc1 | -3 | 10 | 96 | 0
Nc1ccccc1-c1nc2ccccc2[nH]c1=O | -4 | 0 | 99 | 5
Cc1cc(NS(=O)(=O)c2ccc(NC(=O)C(C)Oc3ccc(Cl)cc3)cc2)no1 (configuration not stated) | 3 | 31 | 103 | 0
Cc1ccc(N=Cc2cccc(O)c2O)c(C)c1 | -1 | 15 | 101 | 93*
SMILES | PG9 Ab binder | rCAG binder | ABCB6 inh MLPCN | Granule exo inh
CC(C)C[C@H](NC(=O)c1ccc(Cl)cc1Cl)C(=O)N1CCC[C@H]1C(=O)NCc1ccccc1 | -2 | -2 | nt | nt
CN(C(=O)c1cncc(Br)c1)C1C2CC3CC(C2)CC1C3 (configuration not stated) | -2 | -6 | 94 | -15
OCCC1CN(CCCc2ccccc2)CCN1Cc1ccccc1 (configuration not stated) | -1 | -2 | 100 | 0
O=C1/C(=C/c2ccc(N3CCOCC3)o2)SC(=Nc2ccccc2)N1CCc1c[nH]c2ccccc12 | nt | nt | i | 75*
CC1(C)CC(=O)C(=Cc2cn(CCC#N)nc2-c2ccc(F)cc2)C(=O)C1 | -4 | -1 | 101 | 28
COCCN(C(=S)Nc1ccc(Cl)cc1OC)C1CCN(C(C)=O)CC1 | 0 | -5 | 99 | -11
CSc1ccc(S(=O)(=O)NCc2ccc(Cl)cc2Cl)cc1 | -2 | 4 | 99 | 100*
COc1cc(/C=C(\C#N)C(=O)c2ccc(O)c(O)c2)cc(I)c1O | -2 | 40* | 106 | 4
CC(C)[C@H](NC(=O)C1CC1)C(=O)N1CCC[C@H]1C(=O)NCc1ccccc1 | -1 | 1 | nt | nt
